From PubChem BioAssay
D2 ag-1: Beta-Arrestin HTS for Positive Allosteric Modulators of the Human D2 Dopamine Receptor: Agonists; D(2) dopamine receptor (Homo sapiens), P14416; DiscoveRx PathHunter D2 beta-arrestin, luminescence, 90 min; 100% = 57 uM dopamine signal; activation, % (no concentration beside the values); 0.084% of 360,000 active; AID 624465, 2012; in the data active = activation above about 40%; inconclusive = between about 15% and that limit
Target sequence (P14416 whole entry, looked up): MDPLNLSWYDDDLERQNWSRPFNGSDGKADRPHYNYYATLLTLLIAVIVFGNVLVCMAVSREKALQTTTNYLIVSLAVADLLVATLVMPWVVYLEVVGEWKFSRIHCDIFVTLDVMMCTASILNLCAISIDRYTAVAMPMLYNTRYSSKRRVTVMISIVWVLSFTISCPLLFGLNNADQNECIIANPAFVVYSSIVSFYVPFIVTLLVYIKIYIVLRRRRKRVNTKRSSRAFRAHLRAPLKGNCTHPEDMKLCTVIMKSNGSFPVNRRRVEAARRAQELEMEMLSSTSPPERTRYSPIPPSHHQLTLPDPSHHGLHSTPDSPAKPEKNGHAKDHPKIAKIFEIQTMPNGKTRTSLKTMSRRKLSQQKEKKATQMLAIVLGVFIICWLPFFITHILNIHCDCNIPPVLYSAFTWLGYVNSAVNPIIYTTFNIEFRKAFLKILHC
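Agonist mode: compounds alone added to overnight-plated D2 PathHunter cells for 90 min at 37 C, with 57 uM final dopamine (EC100) defining full response. Beta-arrestin recruitment detected by chemiluminescent reagent, read after 1 h at ambient temperature.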
D2 ag-2: HTS Assay for Allosteric Agonists of the Human D2 Dopamine Receptor: Primary Screen for Agonists | D(2) dopamine receptor (Homo sapiens), P14416 | HEK293 T-REx D2 cells, calcium flux agonist mode | activation, % at 2 µM | 0.53% of 340,000 active;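 active = activation over 3 SD above normal in the single-dose calcium agonist read, cut at about 30% in these data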; note: 0% is about no effect
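Calcium-flux readout, 1 cycle/sec over 180 s following compound pin transfer, in inducible HEK293 Trex D2 cells (force-coupled); dopamine controls included. Positive calcium responses during this window marked compounds as potential agonists.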
D2 PAM-1: HTS Assay for Positive Allosteric Modulators of the Human D2 Dopamine Receptor: Primary Screen for Potentiators; D(2) dopamine receptor (Homo sapiens), P14416; HEK293 T-REx D2, calcium flux, EC20 dopamine potentiation; potentiation, % at 10 µM; 0.34% of 340,000 active;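 active = potentiation over 3 SD above the plate norm, cut at about 30% in these data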; note: 0% is about no effect
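Cells plated with tetracycline inducer and held overnight at 30 C; calcium dye loaded 30–90 min at room temperature; baseline taken, compound added and read 180 s; EC20 dopamine then added and read 180 s.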
D2 antag: HTS Assay for Allosteric Antagonists of the Human D2 Dopamine Receptor: Primary Screen for Antagonists; D(2) dopamine receptor (Homo sapiens), P14416; HEK293 TREx D2 cells, calcium flux, dopamine EC80; inhibition, % at 10 µM; 2% of 340,000 active; AID 485344, 2010; in the data active = inhibition above about 30%; inactive = below that, where a call was filed; note: 0% is about no effect
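Calcium flux kinetic readout in an inducible HEK293 TREx D2 line plated overnight at 30 C. After 180 s compound exposure, an EC80 dopamine challenge follows with another 180 s kinetic read to detect antagonism.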
D2 PAM-2: Beta-Arrestin HTS for Positive Allosteric Modulators of the Human D2 Dopamine Receptor: Potentiators; 0.23% of 360,000 active; potentiation, % (concentration not given with the values); D(2) dopamine receptor (Homo sapiens), P14416; DiscoveRx D2 beta-arrestin cells, luminescence, 90 min; 100% = 57 uM dopamine signal; AID 624464, 2012; in the data active = potentiation above about 50%; inconclusive = mostly about 30% to 49%
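PathHunter beta-arrestin assay in DiscoveRx D2 cells. Compounds were added with an EC20 of dopamine (50 nM final) for 90 min at 37 deg C. Luminescence was read 1 h after detection reagent, with 57 uM dopamine as the EC100 control.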
An asterisk follows results filed as active; ? = inconclusive; . = not tested or not shown; ! = a repeat was not active. Hits are enriched below; roughly 2.4% of the tested compounds scored in any of these assays.

SMILES | D2 ag-1 | D2 ag-2 | D2 PAM-1 | D2 antag | D2 PAM-2
COCCOC(=O)c1c(C)oc2ccc(OCc3ccccc3)cc12 | -5.1 | 0.4 | 15.5 | 64.5* | -4.6
COc1ccc(CNC(=O)CCNS(=O)(=O)c2cc(Br)cnc2N)cc1 | -2.5 | 0.0 | 45.7* | -5.2 | -5.4
COc1ccccc1NC(=O)N(Cc1cccs1)Cc1cc2cc3c(cc2[nH]c1=O)OCO3 | 5.0 | 0.1 | -15.2 | 35.5* | -2.2
CC(Cc1ccc(Cl)cc1)N1CCC(n2nccc2NC(=O)C2CCCC2)CC1 (stereo not drawn) | -1.3 | 1.4 | -13.9 | 31.1* | -6.8
CCOC(=O)N1CCN(S(=O)(=O)c2ccc(F)c(C(=O)Nc3cccc(Cl)c3C)c2)CC1 | 5.2 | -1.1 | 8.2 | -13.5 | 4.3
CC1CCCCC1NC(=O)CCNS(=O)(=O)c1cc(Br)cnc1N (stereo not drawn) | 1.2 | 0.1 | 2.8 | 32.9* | -6.5
Cc1noc(C)c1CSc1nc2ccccc2n1CCc1ccccc1 | -1.6 | -1.0 | 35.5* | -13.0 | -9.5
Cc1cccc(NC(=S)NCC(c2ccccc2)N(C)C)c1 (stereo not drawn) | -1.1 | -0.4 | . | 38.4* | -12.2
Cc1ccccc1C(=O)NC1CC2CCCC(C1)N2Cc1ccccc1 (stereo not drawn) | -5.8 | -2.0 | -20.2 | 71.4* | 0.1
COc1ccc(CNC(=O)N2CCc3ccccc3C2)cc1 | -3.6 | -1.2 | 7.7 | 34.1* | -10.4
CCOc1ccc(NC(=S)NCc2ccc3[nH]c(C)cc3c2)cc1 | 0.3 | -0.7 | -6.6 | 17.7 | -14.0
COc1ccc(N2CCN(C(=O)CCNS(=O)(=O)c3ccc(Br)s3)CC2)cc1 | -0.6 | 0.5 | 86.0* | 3.1 | -5.7
CC[C@@H](C(=O)[C@@H](C)[C@@H](O)[C@H](C)CCc1ccc(C)c(O)c1C(=O)O)[C@H]1O[C@](CC)([C@H]2CC[C@](O)(CC)[C@H](C)O2)C[C@@H]1C | ? | 15.1 | -20.5 | 48.9* | ?
Cc1c(C=C(C#N)c2ccc([N+](=O)[O-])cc2)c(=O)n(-c2ccccc2)n1C | -3.3 | . | . | . | -8.0
c1ccc(-c2cnc(SCCN3CCOCC3)n2CC2CCCO2)cc1 (stereo not drawn) | 1.3 | -0.2 | -8.8 | 33.8* | -16.0
Cc1cc(C)c(C#N)c(N2CCN(Cc3ccc4c(c3)OCO4)CC2)n1 | -5.9 | 0.1 | -19.9 | 97.8* | -36.7
COc1ccc(CC(=O)NC(CC(=O)O)c2ccc(OC)cc2)cc1 (stereo not drawn) | -2.4 | -0.3 | -5.3 | 36.5* | -14.1
CN(C)CCN(Cc1cc2cc3c(cc2[nH]c1=O)OCCO3)C(=S)NCC1CCCO1 (stereo not drawn) | 1.3 | 0.0 | -1.1 | 40.8* | 1.5
Cc1ccc(C2=Nc3ccccc3N(CC(=O)NCc3ccccc3Cl)C(=O)C2)cc1C | . | . | -21.3 | . | .
Cc1oc2cc(O)ccc2c(=O)c1Oc1ccccc1 | -3.0 | 0.3 | 5.1 | 17.0 | -17.0
Cc1nc2c3ccccc3nc(NNC(=O)CCC(=O)N3CCN(c4ccccc4)CC3)n2n1 | 3.4 | 30.9*! | 0.6 | 27.4 | -2.6
Cc1cccc(N(C)C(=O)Cn2cnc3nc4c(cc3c2=O)CCCC4)c1 | . | . | 2.6 | . | .
Cc1ccc2nc(SCC(=O)Nc3ccc(C)c(Cl)c3)nc(=O)n2c1 | -0.2 | -1.0 | 10.7 | 34.7* | -8.1
CCCN1CCC(=O)N([C@H](COc2ccccc2)Cc2ccccc2)CC1 | -1.3 | 0.5 | -4.0 | 39.3* | -19.4
O=C(N/N=C\c1ccc(Cl)cc1)C1=NOC2COC3(CCN(c4ccc([N+](=O)[O-])cc4)CC3)OCC12 (stereo not drawn) | 4.1 | 0.6 | 2.7 | 24.6 | -8.7
SMILES | D2 ag-1 | D2 ag-2 | D2 PAM-1 | D2 antag | D2 PAM-2
S=c1[nH]nc(C2CCCCC2)n1/N=C/c1ccccc1 | -9.8 | -0.4 | -5.5 | -10.2 | -7.4
Cc1nnc(N2C(=O)c3cccc4c([N+](=O)[O-])ccc(c34)C2=O)s1 | 4.1 | 1.7 | -2.1 | -4.9 | 61.8*
CCC(C)[C@H](NC(=O)N1CCn2c1nc1ccccc12)C(=O)NCc1ccccc1 (stereo partly drawn) | -4.4 | -0.3 | 32.1* | -0.9 | -5.0
O=C(Nc1ccc(O)cc1)c1ccccc1OCc1ccccc1 | 2.1 | 0.6 | 13.9 | -0.2 | 0.1
CCN1CCc2c(sc(NC(=O)CSc3ccccc3)c2-c2nc3ccccc3s2)C1 | . | . | -23.0 | . | .
O=C(c1cccc(F)c1)N1CCN(C(=O)C(c2ccccc2)c2ccccc2)CC1 | 9.2 | -2.9 | . | 31.1* | -4.3
CN1OC[C@@H]2CN(Cc3ccccc3)[C@H](c3ccc(-n4ccnc4)cc3)C[C@@H]21 | -4.2 | . | . | . | -10.9
COc1cc(C)ccc1OCCSc1nc2ccc(NC(=O)c3ccc(F)cc3)cc2s1 | . | 2.4 | -12.5 | . | .
COc1ccc(NC(=O)C2CCCN(S(=O)(=O)c3ccc(Cl)cc3)C2)cc1 (stereo not drawn) | . | -0.3 | 18.3 | . | .
C=CCc1cccc2cc(C(=O)NCCc3c(C)[nH]c4c(C)cccc34)c(=O)oc12 | . | 0.4 | -4.2 | . | .
O=S(=O)(NCCc1cn2ccccc2n1)c1ccc(-c2ccccc2)cc1 | 0.6 | -0.3 | 2.2 | 1.0 | -5.4
Cc1nnc(NC(=O)c2ccc(S(=O)(=O)N3CCCCCC3)cc2)o1 | -2.6 | 0.2 | 10.0 | 0.3 | -16.6
CC(=O)Nc1ccc(S(=O)(=O)N2CCC3(CC2)CC(=O)c2ccccc2O3)cc1 | -0.4 | -0.8 | 10.5 | -29.0 | -9.4
COc1ccccc1N1CCN(C(=O)CSc2nnnn2C2CC2)CC1 | -1.8 | 0.7 | 1.3 | 1.7 | -14.7
Cc1ccc(S(=O)(=O)N2CCCCC2)cc1NC(=O)COC(=O)c1c(F)cccc1F | -4.7 | -1.1 | 30.9* | 5.8 | 12.4
CC(=O)Nc1ccc(C)cc1NC(C)=O | -2.5 | -0.6 | -4.5 | 34.8* | 6.3
O=C(NC1CCN(Cc2ccccc2)CC1)c1cccc(OC(F)F)c1 | -3.1 | 0.3 | -22.0 | 81.0* | -24.4
COc1ccc(Cl)cc1NC(=O)CSc1ccc(-c2sc(C)nc2C)nn1 | . | 0.3 | -3.3 | . | .
CCN(CC(=O)NCc1ccc(F)cc1)C(=O)/C=C/c1ccc(OC)cc1 | 1.5 | 0.5 | 2.2 | -9.4 | -2.2
Cn1c(=O)c(C(=O)COC(=O)c2cc(-c3ccccc3)nc3ccccc23)c(N)n(Cc2ccccc2)c1=O | . | 2.9 | -5.5 | 30.6* | .
Cc1cc(NC(=O)CSc2nc(=O)n3cc(Cl)ccc3n2)no1 | -1.5 | . | . | . | -3.0
COc1ccc(OC)c(CN2CCCCCC2)c1 | -0.8 | -1.2 | -7.8 | -6.6 | -14.7
CC1CCCCN1C(=O)C12CCC(C)(/C(=N/O)C1)C2(C)C (stereo not drawn) | -1.9 | 0.6 | -0.1 | 34.6* | 0.2
Cn1c(Oc2ccccc2)nc2c1c(=O)n(Cc1ccc(Cl)cc1Cl)c(=O)n2C | . | -0.2 | . | . | .
